Assay results as given in PubChem BioAssay (NCATS).
Inconclusive results are not listed. Where a call stands in place of a potency, no number is given. A number with no mark means an inactive call. Activity calls are given as the source filed them. Calls follow the shape of the dose curve; as a rule, active = well fitted curve in the direction sought with a large enough effect; inconclusive = small, poorly fitted or top-dose-only effect, or another doubt; inactive = no such curve, though single readings can be large; an effect the other way counts as inactive or inconclusive.

Experiments:
[1] = qHTS of pediatric cancer cell lines to identify multiple opportunities for drug repurposing: Primary screen for TC32 cells (AID 1347089); also: nearly all actives have a fitted effect of over 60% in size
In short: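 A viability screen of TC32 cells was run over 48 h, with primary MIPE doses spanning 0.78 nM–46 µM and NPC doses 0.59 nM–46 µM. ATP luminescence (CellTiter-Glo) served as the read-out.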

[2] = qHTS of pediatric cancer cell lines to identify multiple opportunities for drug repurposing: Primary screen for DAOY cells (AID 1347090); also: nearly all actives have a fitted effect of over 55% in size
In short: (§1)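 Cell viability, CellTiter-Glo luminescence; 500-1,000 cells/well, 8- or 11-point titration, 48 h compound exposure at 37 degrees C, 5% CO2. Controls: DMSO neutral, bortezomib 2.3 µM final as positive.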

[3] = qHTS of pediatric cancer cell lines to identify multiple opportunities for drug repurposing: Primary screen for SJ-GBM2 cells (AID 1347091)
In short: as §1

[4] = qHTS of pediatric cancer cell lines to identify multiple opportunities for drug repurposing: Primary screen for A673 cells (AID 1347092); also: nearly all actives have a fitted effect of over 45% in size
In short: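 Titration-based qHTS on A673 cells: MIPE compounds spanned 11 points (0.78 nM to 46 µM final), NPC compounds 8 points (0.59 nM to 46 µM final). Viability after 48 h was measured by ATP luminescence.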

[5] = qHTS of pediatric cancer cell lines to identify multiple opportunities for drug repurposing: Primary screen for SK-N-MC cells (AID 1347093)
In short: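 Metabolically active cells were quantified by ATP-dependent luminescence (CellTiter-Glo, 15 min at room temperature) following 48 h treatment. Cells had been plated at 500-1,000 per well and settled for 5 h beforehand.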

[6] = qHTS of pediatric cancer cell lines to identify multiple opportunities for drug repurposing: Primary screen for BT-37 cells (AID 1347094)
In short: (§2)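 Luminescence from CellTiter-Glo served as readout of metabolically active cells after 48 h compound exposure. Titrations: MIPE 11-point, from 0.78 nM; NPC 8-point, from 0.59 nM (final). Concentration-response curves came straight from the primary screen.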

[7] = qHTS of pediatric cancer cell lines to identify multiple opportunities for drug repurposing: Primary screen for NB-EBc1 cells (AID 1347095)
In short: as §2

[8] = qHTS of pediatric cancer cell lines to identify multiple opportunities for drug repurposing: Primary screen for U-2 OS cells (AID 1347096); also: nearly all actives have a fitted effect of over 50% in size
In short: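 Cells (500-1,000/well) rested 5 h, then received compounds for 48 h; metabolically active cells were measured by CellTiter-Glo luminescence. Final concentrations spanned up to 46 µM (MIPE, 11-point) or 0.59 nM-46 µM (NPC, 8-point) in primary screens, 11-point in follow-ups.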
Potency is read from the fitted curve at half-maximal effect.

SMILES | Potency [1] | Potency [2] | Potency [3] | Potency [4] | Potency [5] | Potency [6] | Potency [7] | Potency [8]
CN(C)CCOc1ccccc1Cc1ccccc1 | inactive | inactive | inactive | inactive | inactive | inactive | inactive | inactive
CC(C)(C(=O)c1cccnc1)c1cccnc1 | inactive | inactive | inactive | inactive | inactive | inactive | inactive | inactive
CC1=C(C(=O)O)N2C(=O)[C@@H](NC(=O)[C@H](N)c3ccc(O)cc3)[C@H]2SC1 | inactive | inactive | inactive | inactive |  | inactive | inactive | inactive
CC(=O)OCC(=O)[C@@]1(O)CC[C@H]2[C@@H]3CCC4=CC(=O)C=C[C@]4(C)[C@H]3[C@@H](O)C[C@@]21C | inactive | inactive | inactive | inactive | inactive | inactive | inactive | inactive
CNCC[C@@H](Oc1ccccc1C)c1ccccc1 | inactive | inactive | inactive |  | inactive | inactive | inactive | inactive
CC(Cc1cccc(C(F)(F)F)c1)NCCOC(=O)c1ccccc1 (stereo not given) | inactive | inactive | inactive | inactive |  |  |  | inactive
O=C(N/N=C/c1ccccc1O)c1ccncc1 | 23600 nM (active) | 4220 nM (active) |  |  |  | 11000 nM (active) | 18800 nM (active) | 
CCCC(=O)O[C@]1(C(=O)CO)CC[C@H]2[C@@H]3CCC4=CC(=O)CC[C@]4(C)[C@H]3[C@@H](O)C[C@@]21C | inactive |  | inactive | inactive | inactive | inactive | inactive | inactive
Clc1ccc2c(c1)CCc1cccnc1C2=C1CCNCC1 | inactive | inactive |  |  | inactive | inactive | inactive | inactive
Cc1c(C)n(CCN(C)C)c2ccc(C(=O)OCCN(C)C)cc12 | inactive | inactive | inactive |  |  | inactive | inactive | inactive
COc1cccc2c1C(=O)c1c(O)c3c(c(O)c1C2=O)C[C@@](O)(C(C)=O)C[C@@H]3O[C@H]1C[C@H](N)[C@H](O)[C@H](C)O1 | 236 nM (active) | 1060 nM (active) |  | 266 nM (active) | 84.1 nM (active) | 110 nM (active) | 53.1 nM (active) | 
C[C@@H](CN(C)C)CN1c2ccccc2Sc2ccccc21 | inactive | inactive | inactive |  | inactive |  | inactive | inactive
Oc1c(Cl)cc(Cl)cc1Sc1cc(Cl)cc(Cl)c1O | inactive | inactive |  | inactive |  | inactive |  | inactive
C[C@H]1C[C@H]2[C@@H]3CCC4=CC(=O)C=C[C@]4(C)[C@@]3(Cl)[C@@H](O)C[C@]2(C)[C@@]1(O)C(=O)CO | inactive | inactive |  | inactive | 15000 nM (active) | inactive | inactive | inactive
CC(=O)c1ccc2c(c1)N(CCCN1CCC(CCO)CC1)c1ccccc1S2 | inactive | inactive |  |  | inactive |  | inactive | 
CCOC(=O)[C@H](CCc1ccccc1)N[C@@H](C)C(=O)N1Cc2ccccc2C[C@H]1C(=O)O | inactive |  | inactive | inactive |  | inactive | inactive | 

SMILES | Potency [1] | Potency [2] | Potency [3] | Potency [4] | Potency [5] | Potency [6] | Potency [7] | Potency [8]
O=C(OCCOCCO)c1ccccc1Nc1cccc(C(F)(F)F)c1 | inactive | inactive |  | inactive | inactive | inactive |  | inactive
c1ccc(-c2ccc(C(c3ccccc3)n3ccnc3)cc2)cc1 (stereo not given) | inactive |  | inactive |  |  |  |  | 
COc1cccc2c1C(=O)c1c(O)c3c(c(O)c1C2=O)C[C@@](O)(C(=O)CO)C[C@@H]3O[C@H]1C[C@H](N)[C@H](O)[C@H](C)O1 | 745 nM (active) | 4220 nM (active) |  | 1060 nM (active) | 668 nM (active) | 347 nM (active) | 133 nM (active) | 13300 nM (active)
O=C(Nc1ccc(Oc2ccc(Cl)cc2)c(Cl)c1)c1cc(I)cc(I)c1O | inactive | inactive | 15000 nM (active) |  |  | inactive | 26600 nM (active) | inactive
CCOC(=O)COc1ccc2c(C)c(CCN(CC)CC)c(=O)oc2c1Cl | inactive | inactive |  | inactive | inactive | inactive | inactive | inactive
CCCCCC=CCC=CCCCCCCCC(=O)OCC | inactive | inactive | inactive |  |  | inactive |  | inactive
CC(C)N=C(N)/N=C(\N)Nc1ccc(Cl)cc1 | inactive | inactive | inactive |  |  | inactive | inactive | inactive
CC(C)=CCC1C(=O)N(c2ccccc2)N(c2ccccc2)C1=O | inactive | inactive |  |  |  | inactive | 21100 nM (active) | inactive
COc1cc(N)c(Cl)cc1C(=O)NC1CCN(CCCOc2ccc(F)cc2)CC1OC (stereo not given) | inactive | inactive |  |  |  | inactive | inactive | inactive
CCN(CCCc1ccccc1)CCCc1ccccc1 | inactive | inactive |  | inactive |  |  | inactive | inactive
O=C(OCC(O)CO)c1ccccc1Nc1ccnc2cc(Cl)ccc12 (stereo not given) | inactive |  | inactive | inactive |  |  | inactive | inactive
CC(=O)OCC(=O)[C@@]12OC(C)(C)O[C@@H]1C[C@H]1[C@@H]3C[C@H](F)C4=CC(=O)C=C[C@]4(C)[C@@]3(F)[C@@H](O)C[C@@]12C | inactive |  | inactive | inactive |  |  | inactive | inactive
O=c1[nH]c(=O)n([C@H]2C[C@H](O)[C@@H](CO)O2)cc1C(F)(F)F | 1050 nM (active) |  | inactive | 1680 nM (active) |  | 550 nM (active) |  | 
CC/C(=C(/CC)c1ccc(O)cc1)c1ccc(O)cc1 | inactive | 21100 nM (active) |  |  | 6680 nM (active) |  |  | inactive
CCN(CC)CCOC(=O)C(c1ccccc1)C1CCCCC1 (stereo not given) | inactive | inactive |  | inactive |  |  |  | inactive
